Screens as filed in PubChem BioAssay.
Compounds with a hit are over-represented: about 4.2% of the library has one in this group of screens.
hcDAF-12 act = H. contortus DAF-12 nuclear receptor activators, primary screen, cell-based, luminescence, HEK293, lit1-tk-luc reporter; HEK293 hcDAF-12 lit1-tk-luc reporter; 0% DMSO, 100% Δ7-dafachronic acid; activation, % at 6.8 µM; hit rate 1.4% among 370,000;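 active means activation above the mean of all tested compounds plus 3 SD, cut at about 5.5% in these data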;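 further: 100% = response to 3 µM Δ7-dafachronic acid high control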
ssDAF12 agonist = S. stercoralis DAF-12 nuclear receptor activators, primary screen, cell-based, luminescence, HEK293, GRIP1 co-expression, lit1-tk-luc; HEK293 ssDAF-12/GRIP1 lit1-tk-luc reporter; % of 3 µM dafachronic acid response; hit rate 1% among 370,000; activation, % at 6.8 µM;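 active means activation above the mean over all tested compounds plus 3 SD, cut at about 0.9% in these data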;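 further: 0% = DMSO-only wells and 100% = 3 µM delta7-dafachronic acid wells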
hgDAF12 agonist = H. glycines DAF-12 receptor agonists, primary screen, cell-based, luminescence, HEK293, GAL4 fusion, UAS-luciferase; hit rate 1.8% among 370,000; AID 687014, 2013; Nuclear hormone receptor DAF-12 (Heterodera glycines), GAL4 fusion; HEK293 GAL4-hgDAF12 UAS-luciferase reporter, agonist luminescence; normalized to butyrate control; activation, % at 6.8 µM;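 active means activation above a cutoff set at the mean of all screened compounds plus 3 SD, cut at about 10% in these data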;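 further: 0% = DMSO wells and 100% = sodium butyrate wells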
SMARCA2 activ = SMARCA2 (BRM) function activators, primary screen, cell-based, luminescence, high throughput | MG213 cells, MMTV-luciferase reporter, dexamethasone, overnight | activation, % at 9.1 µM | hit rate 1% among 370,000 | AID 652017, 2013; in the data active means activation above about 7.8%;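 further: 0% = vehicle wells and 100% = reference activator wells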
DAX1 StAR inh = DAX1 (NR0B1) inhibitors on StAR promoter, primary screen, cell-based, luminescence, SF-1 (NR5A1), full-length DAX-1; AID 652010, 2013; HEK293T StAR-luciferase reporter, SF-1/DAX-1 repression relief; hit rate 1.1% among 370,000; inhibition, % at 6.8 µM;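 active means inhibition above the mean over all tested compounds plus 3 SD, cut at about 3.6% in these data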;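 further: 0% = DAX-1 cells with DMSO and 100% = cells lacking DAX-1 with DMSO; higher inhibition means more luminescence from relief of DAX-1 repression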
* hit, by the source's call; . = not tested or not shown.

SMILES	hcDAF-12 act	ssDAF12 agonist	hgDAF12 agonist	SMARCA2 activ	DAX1 StAR inh
COC(=O)[C@]12C[C@H](CC(=O)N3CCOCC3)C(=O)N(Cc3ccccc3)C1=C[C@H](C1CCCC1)O[C@@H]2C	-2.8	-1.4	-2.3	-1.7	0.9
CC(C)C[C@H]1CN([C@@H](Cc2ccccc2)CN2CCC[C@H]2CN2C(=O)C(=O)NC[C@@H]2Cc2ccccc2)C(=O)C(=O)N1CC1CCCCCC1	-1.3	-0.4	-3.5	0.5	-0.2
O=S(=O)(Nc1cccc(-c2ccc(N3CCCCCC3)nn2)c1)c1ccc(C(F)(F)F)cc1	6.4*	-0.3	4.8	4.4	0.5
COC1OC(c2ccccc2)=C(c2cnc(N)nc2)c2ccc(F)cc21 (stereo not drawn)	-0.1	-1.6	0.2	-2.5	-0.9
O=C(NCc1ccccc1)c1ccc(-c2ccccc2F)o1	1.1	0.9*	10.1	5.1	2.6
CCCc1nc2c3ccccc3ccn2c1Cc1ccccc1OC	3.2	0.3	5.7	0.5	-0.4
Cc1cc(NC(=O)CSc2nc3c(cc2C#N)CCCC3)no1	1.8	-0.9	8.5	6.4	2.4
O=C(NCCC1=CCCCC1)c1ccc(CN2CCOCC2)cc1	5.2	0.9*	7.0	1.4	2.3
CCN(C)C(=O)Oc1cccc([C@H](C)N(C)C)c1	-2.1	-1.5	-1.4	-4.3	0.1
CC[C@]12c3[nH]c4ccc(Cl)cc4c3CCN1C(=O)[C@@H](CC(=O)NC/C=C(\C)CCC=C(C)C)C[C@@H]2C(=O)N1CCN(C(=O)c2ccco2)CC1	-2.0	2.1*	-0.1	-2.9	-1.4
CN(C)c1ccc(CNC(=O)C2Cc3c(-c4cccc(C(N)=O)c4)ccnc3O2)cc1 (stereo not drawn)	-0.9	-1.1	0.1	0.0	0.3
Cc1ccc(Cc2c(-c3cccc(Cl)c3)nc3ccc(Br)cn23)cc1	0.4	-0.2	10.8*	1.8	3.6
COc1ccc(C)cc1NC(=O)c1cc2ccccc2o1	6.0*	1.6*	4.8	2.6	0.3
Cc1cc(NS(=O)(=O)c2ccc(NC(=O)CSc3nnc(SCc4ccc(Cl)cc4)s3)cc2)nc(C)n1	-2.5	-2.0	-1.7	-8.1	-0.4
Cc1ccc(NC(=O)COC(=O)CCC(=O)c2cccs2)c(Br)c1	-0.7	-1.5	1.5	3.4	0.9
CCC1(c2ccc(Cl)cc2)NC(=S)N(c2ccc(C)c(C)c2)N1 (stereo not drawn)	0.2	-2.1	3.9	-5.7	-0.4
COc1ccc(NC(=O)C(c2ccncc2)n2c(=O)c(-c3ccccc3)nc3ccccc32)cc1 (stereo not drawn)	2.1	0.0	4.9	-0.1	1.1
CCOc1cccc2sc(N(CCCN(C)C)C(=O)c3ccc(S(=O)(=O)N(CC)Cc4ccccc4)cc3)nc12	1.1	-0.8	1.0	-0.4	-1.6
CCN(CC)C(=O)Oc1ccc2cc(Br)ccc2c1	6.3*	-1.5	5.3	1.8	0.9
Cn1c(CN2CCOCC2)nnc1SCc1ccccc1	-1.3	-1.1	0.1	-2.8	-0.5
CCOC(=O)N/N=C/c1c[nH]c2ccccc12	6.2*	0.2	6.0	3.0	-0.6
Nc1[nH]c(C(=O)c2ccc(Br)cc2)c(-c2ccc(Cl)cc2Cl)c1C(=O)NCCc1c[nH]c2ccccc12	0.7	1.1*	1.2	-5.0	0.5
Fc1cccc2sc(N3CCCCC3)nc12	-0.7	-0.8	7.5	6.5	0.6
CCOC(=O)C1CCCN(S(=O)(=O)c2cc3c(cc2Br)CCN3C(=O)CC)C1 (stereo not drawn)	-2.8	-1.1	-1.7	-2.1	0.3
COC(=O)c1ccccc1NC(=O)/C=C/c1ccco1	0.9	-0.5	7.2	0.5	0.8
SMILES	hcDAF-12 act	ssDAF12 agonist	hgDAF12 agonist	SMARCA2 activ	DAX1 StAR inh
Cc1ccc(NC(=O)Nc2cccs2)cc1	5.4	-0.1	10.7*	3.0	1.4
COc1cccc(/C=N/NC(=O)CCn2c3ccccc3c3ccccc32)c1	0.6	1.4*	4.6	0.4	0.1
CSCCC(NS(=O)(=O)c1ccc2c(c1)oc(=O)n2C)C(=O)NC1CCC(C)CC1 (stereo not drawn)	-2.9	-1.2	1.3	-0.3	3.7*
Cc1ccc(O)c(N=Cc2sc3ccccc3c2Cl)c1	3.2	-0.2	-4.2	-2.6	0.2
COc1ccc(C(=O)O/N=C(\N)c2ccccn2)cc1	-1.7	-1.5	-5.6	-8.9	-0.3
CCN(Cc1ccccc1)C(=O)Nc1c(Cl)cccc1Cl	-0.2	-0.6	0.0	-2.1	0.2
CCN(Cc1ccccc1)S(=O)(=O)c1ccc(F)cc1	-1.2	-1.2	2.0	-0.4	-0.5
Oc1c(C=Nc2cccnc2)sc2ccccc12	4.9	0.2	4.3	7.9*	0.4
CCn1cc(C(=O)N2CCN(c3ccccn3)CC2)c2cc(OC)c(OC)cc2c1=O	-1.4	-0.8	2.2	8.4*	0.1
CCCCCCn1cc(CN(C)C2CN(Cc3cn(CCCCCC)nn3)S(=O)(=O)C2)nn1 (stereo not drawn)	0.9	-1.6	-0.5	-4.6	0.4
COc1ccc(S(=O)(=O)N2N=C(c3ccc(NS(C)(=O)=O)cc3)CC2c2ccco2)cc1 (stereo not drawn)	5.6*	1.3*	2.2	5.8	0.7
CCCCCCCCN1C(=O)[C@@H](CC(=O)N2CCC(c3ccccc3)CC2)C[C@@]2(C(=O)OC)C1=C[C@H](C(C)(C)C)O[C@@H]2C	1.1	-0.6	-0.4	3.1	1.2
CN(C(=O)c1ccc(NC(=O)Cc2cccc(NC(=O)C3CCN(C(=O)CCc4ccccc4)CC3)c2)cc1)C1CC1	-1.4	-1.0	-3.6	-3.0	0.5
Cn1ncc2c(NCc3ccccc3)nc(NCCCO)nc21	1.1	-1.4	-0.9	-0.7	-0.2
Cc1ccc(C(=O)N2CCCC2)cc1S(=O)(=O)N1CCOCC1	-1.8	-1.0	-0.4	-1.3	-0.4
COc1ccc2cc(-c3cccnc3)ncc2c1	2.3	-0.1	11.4*	6.8	2.7
COC(=O)c1cnc2ccccc2n1	-1.2	-1.0	0.4	7.8*	-0.2
CC(C)(C)OC(=O)N1CCN(C(c2ccnc3ccccc23)c2nnnn2-c2ccc3c(c2)OCCO3)CC1 (stereo not drawn)	-0.9	-1.1	2.9	-3.2	-0.4
COc1ccc(NC(=O)/C(C#N)=C/c2ccc[nH]2)c(OC)c1	6.5*	0.2	3.6	1.6	1.3
Cc1cnc(C=O)c2cccc([N+](=O)[O-])c12	5.9*	0.3	0.0	-1.8	-0.7
COc1ccc(Cl)cc1N(CC(=O)N/N=C/c1ccc(OC(C)C)cc1)S(=O)(=O)c1ccc(C)c([N+](=O)[O-])c1	2.1	-1.0	-1.0	-0.7	0.3
CN(CC(=O)Nc1cccc(F)c1)C(=O)c1cccc(S(=O)(=O)N2CCN(Cc3ccccc3)CC2)c1	-2.5	11.3*	-3.1	-3.9	-1.6
C=C(C)CNC(=O)CCc1nnc(Cc2cccc(C(F)(F)F)c2)o1	1.5	1.0*	10.1	5.0	1.4
